Test results published in PubChem BioAssay AID1159580 (chemical genetic matrix, 2015).
Screen size: about 5,500 compounds; about 2,000 (36%) were called active. Inconclusive results (about 18%) are left out. Cut-off read from the data, not from the text of the source: active = normalized growth mostly below about 0.91 (no sharp cut-off); inconclusive = no clear call, values can overlap the other calls; inactive = mostly above about 0.92. Some of the results follow.

Experiment: chemical genetic growth profiling, strain panel (AID 1159580);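 note: tested at 20 µM; growth read once vehicle control cultures reached saturation at 30 °C; 1 = growth at the plate median or of vehicle wells; lower values mean less growth of the strain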
Settings: S. cerevisiae deletion strains, growth OD

Measured: normalized growth

N[C@@H](CC(=O)N1CCn2c(nnc2C(F)(F)F)C1)Cc1cc(F)c(F)cc1F
inactive: locus YAL021C, strain ccr4, hits give low values 0.992 | locus YAL026C, strain drs2, hits give low values 0.97 | locus YAL030W, strain snc1, hits give low values 0.985 | locus YBL061C, strain skt5, hits give low values 0.985 | locus YBR009C, strain hhf1, hits give low values 0.949 | locus YBR023C, strain chs3, hits give low values 0.993 | locus YBR171W, strain sec66, hits give low values 0.992 | locus YBR231C, strain swc5, hits give low values 0.995 | locus YBR279W, strain paf1, hits give low values 0.988 | locus YCL011C, strain gbp2, hits give low values 0.982 | locus YCL016C, strain dcc1, hits give low values 0.992 | locus YCL061C, strain MRC1, hits give low values 0.987 | locus YCL069W, strain vba3, hits give low values 0.984 | locus YCR088W, strain abp1, hits give low values 0.984 | locus YDL005C, strain med2, hits give low values 0.983 | locus YDL040C, strain nat1, hits give low values 0.992 | locus YDR001C, strain nth1, hits give low values 0.985 | locus YDR069C, strain doa4, hits give low values 0.971 | locus YDR137W, strain rgp1, hits give low values 1.01 | locus YDR159W, strain sac3, hits give low values 0.952 | locus YDR195W, strain ref2 0.941 | locus YDR297W, strain sur2, hits give low values 0.978 | locus YDR334W, strain swr1, hits give low values 0.982 | locus YDR335W, strain msn5, hits give low values 0.991 | locus YDR392W, strain spt3, hits give low values 0.887 | locus YEL003W, strain gim4, hits give low values 0.966 | locus YEL037C, strain rad23, hits give low values 0.983 | locus YEL061C, strain CIN8 (second series), hits give low values 0.983 | locus YER015W, strain faa2, hits give low values 0.978 | locus YER016W, strain bim1, hits give low values 0.995 | locus YER111C, strain swi4, hits give low values 0.988 | locus YER155C, strain BEM2 (second series), hits give low values 0.966 | locus YFR010W, strain ubp6, hits give low values 0.975 | locus YGL167C, strain pmr1, hits give low values 0.964 | locus YGL173C, strain kem1, hits give low values 0.985 | locus YGL227W, strain vid30, hits give low values 0.967 | locus YGL240W, strain doc1, hits give low values 0.981 | locus YGL253W, strain hxk2, hits give low values 0.996 | locus YHR013C, strain ard1, hits give low values 0.944 | locus YHR027C, strain rpn1, hits give low values 0.985 | locus YHR030C, strain SLT2, hits give low values 1.03 | locus YHR079C, strain IRE1, hits give low values 0.985 | locus YHR142W, strain chs7, hits give low values 1.01 | locus YJL092W, strain hpr5, hits give low values 0.989 | locus YJL095W, strain BCK1 (second series), hits give low values 0.993 | locus YJL095W, strain BCK1, hits give low values 0.96 | locus YJL115W, strain asf1, hits give low values 0.984 | locus YJL129C, strain trk1, hits give low values 1.01 | locus YJL154C, strain vps35, hits give low values 0.987 | locus YJL164C, strain tpk1, hits give low values 1 | locus YJL166W, strain qcr8, hits give low values 0.993 | locus YJL187C, strain SWE1, hits give low values 0.98 | locus YJR066W, strain TOR1, hits give low values 0.928 | locus YKL160W, strain elf1, hits give low values 1.01 | locus YKR026C, strain gcn3, hits give low values 0.972 | locus YKR091W, strain srl3, hits give low values 0.955 | locus YLL001W, strain dnm1, hits give low values 0.992 | locus YLL026W, hits give low values 0.995 | locus YLL041C, strain sdh2, hits give low values 0.994 | locus YLR027C, strain aat2, hits give low values 0.988 | locus YLR113W, strain HOG1, hits give low values 0.978 | locus YLR221C, strain rsa3, hits give low values 0.989 | locus YLR258W, strain gsy2, hits give low values 0.979 | locus YLR262C, strain YPT6 (second series), hits give low values 1 | locus YLR320W, strain mms22, hits give low values 0.998 | locus YLR342W, strain FKS1, hits give low values 0.958 | locus YLR357W, strain rsc2, hits give low values 0.989 | locus YLR370C, strain arc18, hits give low values 0.977 | locus YLR384C, strain iki3, hits give low values 0.969 | locus YML120C, strain ndi1, hits give low values 0.988 | locus YMR058W, strain fet3, hits give low values 0.977 | locus YMR125W, strain sto1, hits give low values 0.974 | locus YMR129W, hits give low values 0.984 | locus YMR205C, strain PFK2, hits give low values 0.96 | locus YMR231W, strain pep5, hits give low values 0.977 | locus YNL071W, strain lat1, hits give low values 0.979 | locus YNL183C, strain NPR1, hits give low values 0.898 | locus YNL209W, strain ssb2, hits give low values 0.986 | locus YNL248C, strain rpa49, hits give low values 1.01 | locus YNL322C, strain KRE1 (second series), hits give low values 0.975 | locus YNR049C, strain mso1, hits give low values 0.98 | locus YOR001W, strain rrp6, hits give low values 1.01 | locus YOR070C, strain gyp1, hits give low values 0.995 | locus YOR080W, strain dia2, hits give low values 0.976 | locus YOR083W, strain WHI5, hits give low values 1.01 | locus YOR106W, strain vam3, hits give low values 0.994 | locus YOR231W, strain MKK1, hits give low values 0.975 | locus YOR265W, strain rbl2, hits give low values 0.993 | locus YOR270C, strain vph1, hits give low values 0.984 | locus YOR290C, strain snf2, hits give low values 0.903 | locus YPL051W, strain arl3, hits give low values 1.01 | locus YPL078C, strain atp4, hits give low values 0.992 | locus YPL106C, strain sse1, hits give low values 0.976 | locus YPL240C, strain hsp82, hits give low values 0.965 | locus YPL256C, strain CLN2, hits give low values 0.981
